Reference: ChEMBL document CHEMBL3433997, “St. Jude Leishmania screening dataset” (2016)

Experiments:
Format in all cases: functional
[1] = molecular target: Solute carrier family 2, facilitated glucose transporter member 1 (Homo sapiens) (UniProt P11166); assay: ST_JUDE_LEISH: Cytotoxicity at 2uM final concentration against transgenic Leishmania Mexicana promastigotes LmGLUT1 that are glucose transport deficient and complemented with the human glucose transporter GLUT1. Activity is measured by DNA content using SYBR green in vitro
[2] = molecular target: Hexose transporter 1 (Plasmodium falciparum) (UniProt O97467); assay: ST_JUDE_LEISH: Cytotoxicity at 2uM final concentration against transgenic Leishmania Mexicana promastigotes LmPfHT that are glucose transport deficient and complemented with the Plasmodium falciparum hexose transporter. Activity is measured by DNA content using SYBR green in vitro
[3] = molecular target: Glucose transporter (Leishmania mexicana) (UniProt O61059); assay: ST_JUDE_LEISH: Cytotoxicity at 2uM final concentration against transgenic Leishmania Mexicana promastigotes LmGT2 that are glucose transport deficient and complemented with the L. Mexicana glucose transporter 2. Activity is measured by DNA content using SYBR green in vitro

Solute carrier family 2, facilitated glucose transporter member 1 (Homo sapiens), sequence (P11166 whole entry): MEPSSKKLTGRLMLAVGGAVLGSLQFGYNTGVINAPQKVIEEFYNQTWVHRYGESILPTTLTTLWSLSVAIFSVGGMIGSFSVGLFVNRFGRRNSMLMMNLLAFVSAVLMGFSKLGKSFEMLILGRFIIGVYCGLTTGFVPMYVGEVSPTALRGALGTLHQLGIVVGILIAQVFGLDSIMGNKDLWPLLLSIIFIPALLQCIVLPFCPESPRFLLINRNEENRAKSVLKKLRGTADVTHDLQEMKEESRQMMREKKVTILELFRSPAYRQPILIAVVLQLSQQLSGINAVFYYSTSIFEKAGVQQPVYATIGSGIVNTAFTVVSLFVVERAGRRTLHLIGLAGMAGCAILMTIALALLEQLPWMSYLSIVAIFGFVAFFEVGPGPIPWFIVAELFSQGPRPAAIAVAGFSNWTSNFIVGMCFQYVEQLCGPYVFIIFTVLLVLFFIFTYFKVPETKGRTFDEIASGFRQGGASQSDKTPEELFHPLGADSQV

Structure (SMILES) | inhibition [1] [%] | inhibition [2] [%] | inhibition [3] [%]
CC(C)C[C@H](NC(=O)c1cc2ccccc2s1)C(=O)N[C@H]1CCN(Cc2ccc(I)c(OCCN3CCCC3)c2)C1 | -0.35 | -1.55 | -0.29
COc1ccc2c(=NN=Cc3ccccc3Cl)cc(C)[nH]c2c1 | 0.91 | 0.95 | 0.2
O=C1NC(c2ccc(N3CCCCCC3)cc2)Nc2ccccc21 (configuration not stated) | 6.32 | 4.82 | 2.21
Cc1cc(NC(=O)c2ccco2)ccc1OC1CCN(Cc2ccc(F)cc2)C1 (configuration not stated) | 0.1 | 0.21 | 0.41
